Hits are enriched below; roughly 4.1% of the tested compounds scored in any of these assays.
DAX1 inh-1 = blocks DAX1 repression of SF-1 activated StAR promoter. HEK293T StAR-luciferase reporter, SF-1/DAX-1 repression relief. inhibition, % at 6.8 µM. 370,000 tested, 1.1% active;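 active = inhibition above the mean over all tested compounds plus 3 SD, cut at about 3.6% in these data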;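 also: 0% = DAX-1 cells with DMSO and 100% = cells lacking DAX-1 with DMSO; higher inhibition means more luminescence from relief of DAX-1 repression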
DAX1 inh-2 = NR0B1 (DAX1) inhibition; P51843; HEK293 Gal4-DAX1 luciferase reporter, luminescence; inhibition, % at 6.75 µM; 340,000 tested, 0.99% active; AID 504766;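 active = inhibition above the mean over all tested compounds plus 3 SD, cut at about 4.2% in these data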;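 also: 0% = DAX1-transfected cells with DMSO and 100% = empty-vector control cells with DMSO; inhibition shows as a rise in luminescence from relieved DAX1 repression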
Target sequence (P51843 207-470 limits assumed): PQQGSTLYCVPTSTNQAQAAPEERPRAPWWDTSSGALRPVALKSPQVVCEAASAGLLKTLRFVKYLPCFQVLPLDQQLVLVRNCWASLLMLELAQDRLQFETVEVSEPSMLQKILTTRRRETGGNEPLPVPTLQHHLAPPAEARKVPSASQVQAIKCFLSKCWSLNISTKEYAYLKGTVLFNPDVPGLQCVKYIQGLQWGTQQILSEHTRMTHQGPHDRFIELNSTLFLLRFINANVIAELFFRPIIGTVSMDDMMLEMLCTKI
PolyA inhibitor = inhibitors of polyadenylation in S. cerevisiae. S. cerevisiae SKY197-pL101 polyadenylation reporter, beta-gal luminescence; efflux-impaired pdr1/pdr3 knockout yeast; score 100 = 6 SD above DMSO. AID 1875. 300,000 tested, 0.02% active. activity score, % at 12 µM;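 active = lowest replicate activity score at least 50, where 100 means six control SD above control mean; inconclusive = lowest score under 50 but half or more replicates reach 50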;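 also: yeast exposed to compound for 9 h at 30 °C; higher score means more reporter readthrough which indicates perturbed polyadenylation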
ssDAF-12 act = activators of S. stercoralis DAF-12 nuclear receptor | HEK293 ssDAF-12/GRIP1 lit1-tk-luc reporter, luminescence; % of 3 µM dafachronic acid response | activation, % at 6.8 µM | 370,000 tested, 1% active;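 active = activation above the mean over all tested compounds plus 3 SD, cut at about 0.9% in these data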;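 also: 0% = DMSO-only wells and 100% = 3 µM delta7-dafachronic acid wells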
hgDAF12 agonist = hgDAF-12 agonism, primary luciferase screen; AID 687014; activation, % at 6.8 µM; 370,000 tested, 1.8% active; HEK293 GAL4-hgDAF12 UAS-luciferase reporter, agonist luminescence; normalized to butyrate control;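 active = activation above a cutoff set at the mean of all screened compounds plus 3 SD, cut at about 10% in these data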;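 also: 0% = DMSO wells and 100% = sodium butyrate wells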
hcDAF12 agonist = activates DAF-12 receptor from parasite H. contortus; HEK293 hcDAF-12 lit1-tk-luc reporter, luminescence; 0% DMSO, 100% Δ7-dafachronic acid; activation, % at 6.8 µM; 370,000 tested, 1.4% active; AID 652067;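 active = activation above the mean of all tested compounds plus 3 SD, cut at about 5.5% in these data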;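 also: 100% = response to 3 µM Δ7-dafachronic acid high control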
DAX1 conf = NR0B1 (human) inhibition, confirmation; shares compounds with DAX1 inh-1; HEK293T StAR-promoter luciferase reporter, SF-1/DAX-1 repression; inhibition, % at 6.8 µM; 2,400 tested, 87% active; AID 652134;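 active = inhibition above the average of every tested compound plus 3 SD, cut at about 3.8% in these data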;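 also: 0% = DAX-1 cells with DMSO and 100% = no DAX-1 control cells with DMSO; active compounds raise luminescence by relieving repression of the StAR reporter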
Target sequence (P51843 whole entry, looked up): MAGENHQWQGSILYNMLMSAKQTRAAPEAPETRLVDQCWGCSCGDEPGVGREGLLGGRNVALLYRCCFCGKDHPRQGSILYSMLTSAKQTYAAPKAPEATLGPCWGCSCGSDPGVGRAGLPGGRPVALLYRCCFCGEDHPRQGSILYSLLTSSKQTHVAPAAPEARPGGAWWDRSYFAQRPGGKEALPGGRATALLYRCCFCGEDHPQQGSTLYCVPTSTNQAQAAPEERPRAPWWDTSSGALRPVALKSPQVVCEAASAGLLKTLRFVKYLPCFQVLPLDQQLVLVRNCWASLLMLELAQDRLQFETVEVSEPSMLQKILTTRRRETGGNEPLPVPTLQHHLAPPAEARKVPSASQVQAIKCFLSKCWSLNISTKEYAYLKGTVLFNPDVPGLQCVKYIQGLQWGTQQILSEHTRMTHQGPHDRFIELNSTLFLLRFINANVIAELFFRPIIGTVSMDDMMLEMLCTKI
SF1 AF2mut Luc = nonselective inhibitor or artifact in SF-1 mutant DAX1 counter-screen; HEK293 StAR-luciferase, SF-1 AF2 mutant, luminescence; 2,400 tested, 78% active; AID 652136; shares compounds with DAX1 inh-1; inhibition, % at 6.8 µM;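 active = inhibition above the mean of all tested compounds plus 3 SD, cut at about 3% in these data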;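 also: 0% = DAX-1 transfected cells with DMSO and 100% = cells without DAX-1 with DMSO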
LXR ag = activates human LXR-beta, counter-screen for hcDAF-12 agonists; activation, % at 6.8 µM; 3,400 tested, under 10 active; AID 743027; HEK293 Gal4-LXR tk-luc reporter, luminescence, 24 h; normalized: DMSO 0%, positive control 100%; shares compounds with hcDAF12 agonist;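 active = mean percent activation of the reporter above a cutoff set as the average over tested compounds plus their standard deviation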
hcDAF12 ag = hcDAF-12 agonism, confirmation assay | HEK293 hcDAF-12 lit1-tk-luc reporter, luminescence; % of Δ7-dafachronic acid response | AID 743032 | 3,400 tested, 61% active | shares compounds with hcDAF12 agonist | activation, % at 6.8 µM;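 active = mean activation across triplicate tests above the threshold derived from the earlier primary screen, cut at about 5.5% in these data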;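 also: 0% = DMSO only wells and 100% = 3 µM Δ7-dafachronic acid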
hgDAF12 conf = hgDAF-12 agonism, confirmation assay. shares compounds with hgDAF12 agonist. HEK293 GAL4-hgDAF12 luciferase reporter, agonist mode; percent of butyrate response. 3,300 tested, 80% active. activation, % at 6.8 µM. AID 743050;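 active = mean activation over triplicate wells above the hit cutoff derived from the earlier primary screen, cut at about 11% in these data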;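 also: 0% = DMSO low control and 100% = 2 mM sodium butyrate high control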
LXRb DAF12 ctr = counter-screen for DAF-12 agonists: agonists of human LXR-beta. HEK293 Gal4-LXR luciferase reporter, 24 h. shares compounds with hgDAF12 agonist. AID 743051. activation, % at 6.8 µM. 3,300 tested, under 10 active;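 active = mean activation of the triplicate above a set limit carried over from the primary screen, none filed active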
* hit, by the source's call; ? = inconclusive; . = no result shown.

SMILES	DAX1 inh-1	DAX1 inh-2	PolyA inhibitor	ssDAF-12 act	hgDAF12 agonist	hcDAF12 agonist	DAX1 conf	SF1 AF2mut Luc	hgDAF12 conf	LXRb DAF12 ctr	others
N#CCC[C@@H]1CC[C@]2(CCCN(C(=O)c3ccno3)C2)O1	1	.	.	-2	1	0	.	.	.	.
CCOc1ccc(/C=C2\NCCc3cc(OCC)c(OCC)cc32)cc1OCC	-4	.	.	-2	0	-4	.	.	.	.
CC(C)c1nnc(NC(=O)c2ccc3c(c2)OCO3)s1	4.9*	4	-12	0	15*	9.6*	12*	2	7	1	LXR ag=1;hcDAF12 ag=4
O=Nc1c2cc(-c3ccccc3)[nH]nc-2c2ccccc12	5.8*	0	16	2.7*	23*	20*	5.4*	1	12*	1	LXR ag=2;hcDAF12 ag=19*
Cc1ccc(COc2ccc(C)nc2[N+](=O)[O-])cc1	2	.	10	0	14*	9.6*	.	.	14*	1	LXR ag=1;hcDAF12 ag=7.3*
CC(OC(=O)c1cccc(S(=O)(=O)N2CCCC2)c1)C(=O)c1ccccc1 (stereo not given)	-1	0	-25	-1	1	0	.	.	.	.
Cc1ccc(Cc2c(-c3ccc(F)cc3)nc3cc(C)ccn23)cc1	6.6*	3	.	0	17*	2	0	0	7	0
O=C(CNC(=O)c1ccccc1)OCc1nnc(-c2ccccc2)o1	2	0	13	-1	1	1	.	.	.	.
CCCCN(CC)CCNC(=O)c1cc2c(=O)n(CC)c3ccccc3c2s1	1	3	7	0	-2	3	.	.	.	.
O=C(OCCCN1CCC2(CCCCC2)C1=O)c1ccccc1	1	.	.	-1	-1	-1	.	.	.	.
Cn1cccc1C(=O)Nc1ccc(N2CCOCC2)cc1	8.2*	1	.	1	18*	4	8.3*	4.4*	16*	1
Cc1c[nH]c2cccc(-c3c(Cl)cccc3Cl)c12	-1	.	.	0	0	-1	.	.	.	.
O=C(N/N=C/c1cc(Br)ccc1O)c1cccc(N2CCCC2=O)c1	-2	2	4	-1	-9	-2	.	.	.	.
CC(=O)Nc1ccc(NC(=O)c2ccc([N+](=O)[O-])cc2Cl)cc1	0	1	24	-2	1	-2	.	.	.	.
O=C(NCCc1ccccc1)c1ccccc1NC(=O)C1CCCCC1C(=O)O (stereo not given)	4.9*	.	-3	0	18*	9.3*	5.4*	4.3*	14*	1	LXR ag=1;hcDAF12 ag=3
FC(F)(F)c1ccccc1Cc1c(-c2cccc(Cl)c2)nc2ccc(Br)cn12	2	.	.	0	3	1	.	.	.	.
O=C(NN=C1CCCCCCC1)c1ccc(F)cc1	1	0	-1	-1	5	0	.	.	.	.
O=C1c2ccccc2-c2nc3ccccc3n21	0	3	-2	0	1	0	.	.	.	.
O=C(Nc1ccc2sccc2c1)c1ccc(Cl)s1	9.0*	2	-19	1.4*	21*	15*	20*	11*	23*	1	LXR ag=2;hcDAF12 ag=12*
CN(C)/N=C/C=C1\CC/C(=C\c2ccc(Br)cc2)C1=O	0	-1	-4	-1	-2	0	.	.	.	.
CCc1nnc(NC(=O)c2sc3nc4c(cc3c2N)CCCCC4)s1	5.0*	3	8	0	16*	6.7*	12*	7.8*	14*	1	LXR ag=1;hcDAF12 ag=6.5*
Cc1ccsc1/C=N/Nc1cccc(C(=O)O)c1	11*	-8	.	1	17*	10*	19*	11*	.	.	LXR ag=2;hcDAF12 ag=19*
N#C/C(=N\Nc1ccc(F)cc1)C(=N)N1CCCCCC1	7.0*	4.4*	1	0	14*	9.2*	15*	4.0*	18*	1	LXR ag=1;hcDAF12 ag=7.3*
O=c1c2c(nc3cc(-c4cccc(Cl)c4)[nH]n13)CCC2	5.5*	2	-22	1	15*	5	16*	6.7*	14*	1
O=C(CN1C(=O)C2CC=CCC2C1=O)Nc1ccccc1N1CCCC1 (stereo not given)	-1	0	1	-1	4	0	.	.	.	.
SMILES	DAX1 inh-1	DAX1 inh-2	PolyA inhibitor	ssDAF-12 act	hgDAF12 agonist	hcDAF12 agonist	DAX1 conf	SF1 AF2mut Luc	hgDAF12 conf	LXRb DAF12 ctr	others
CC(C)(C)NC(=O)C(c1ccncc1)n1c(-c2ccc(C(F)(F)F)cc2)nc2ccccc21 (stereo not given)	11*	.	.	1.4*	17*	9.2*	11*	7.9*	17*	1	LXR ag=1;hcDAF12 ag=5
CCN1Cc2nnn(Cc3ccccc3)c2-c2cc(F)ccc2S1(=O)=O	0	.	.	-1	0	0	.	.	.	.
O=C(NC1=NCCS1)c1cccc(F)c1	0	.	17	0	4	1	.	.	.	.
COc1ccc2oc(-c3ccccc3)cc(=O)c2c1	5.8*	.	.	1.1*	13*	7.6*	13*	5.4*	16*	1	LXR ag=2;hcDAF12 ag=8.5*
CCOC(=O)Cc1c(C)nc2c(-c3cccc(Br)c3)cnn2c1C	0	1	-6	0	1	2	.	.	.	.
CC(=O)c1cccc(NC(=O)c2cc(C(C)C)on2)c1	5.2*	0	-5	0	17*	5	11*	8.0*	10*	1
O=C(CN1CCN(Cc2ccccc2Cl)CC1)N/N=C\c1ccccc1F	0	.	.	-2	3	2	.	.	.	.
COC(=O)c1cccc(Cn2ccc3ccc(-c4ccc5ccn(C(=O)c6ccc(C)cc6)c5c4)cc32)c1	-1	.	.	-1	-2	0	.	.	.	.
O=C(CCc1nc2ccccc2s1)NCc1ccccc1F	0	0	2	-1	-2	2	.	.	.	.
